Potency data for 40 molecules are collected here from PubChem BioAssay (NCATS).

The structures appear in SMILES notation. Records with an inconclusive call do not appear. Activity calls are given as the source filed them. The call rests on the fitted dose curve; in most records, active means well fitted cell-killing curve with a large enough effect; inconclusive means small, poorly fitted or top-dose-only effect, or effect the other way; inactive means no such curve, though single readings can be large or run the other way.
Potency means the concentration at half of the fitted maximal effect.

A short description of this test: Quantitative High-Throughput drug screen in 47 multiple myeloma cell lines against the NCATS MIPE library collection: KMS26_JCRB cell viability assay (AID 1918975). Further: nearly all actives have a fitted effect of over 45% in size. As to conditions: KMS26 myeloma cells viability, CellTiter-Glo ATP, 48 h; series mostly up to 45.8 µM. From the text:
PI: Beverly A. Mock Ph.D.
Laboratory of Cancer Biology and Genetics,
Center for Cancer Research, National Cancer Institute,
National Institute of Health, Bethesda, Maryland
Drug resistance and disease progression are common in multiple myeloma (MM) patients, underscoring the need for new therapeutic combinations. […] We hypothesized that effective combinations would reduce MYC expression and enhance p16 activity. […] These preclinical data identify potentially useful drug combinations for evaluation in drug-resistant MM and reveal potential mechanisms of combined drug sensitivity.
Described herein is the primary MIPE qHTS used to cherrypick compounds. Validated compounds were then further tested for potential synergistic activiy.
[1] Peat TJ, Gaikwad SM, Dubois W, Gyabaah-Kessie N, Zhang S, Gorjifard S, Phyo Z, Andres M, Hughitt VK, Simpson RM, Miller MA, Girvin AT, Taylor A, Williams D, D'Antonio N, Zhang Y, Rajagopalan A, Flietner E, Wilson K, Zhang X, Shinn P, Klumpp-Thomas C, McKnight C, Itkin Z, Chen L, Kazandijian D, Zhang J, Michalowski AM, Simmons JK, Keats J, Thomas CJ, Mock BA. Drug combinations identified by high-throughput screening promote cell cycle transition and upregulate Smad pathways in myeloma. Cancer Lett. 2023 Aug 1;568:216284. doi: 10.1016/j.canlet.2023.216284. Epub 2023 Jun 24. PMID: 37356470; PMCID: PMC10408729.
SEQUENCE No. (e.g., 1, 2, 3, etc.); […] (e.g., Cells, Incubation, Reagent, etc.); VALUE and DESCRIPTION.
1; Cells; 5 uL; white, solid bottom 1536-well Greiner assay plate.
2; Compounds; 23 nL; Kalypsis pin tool (Wako USA) equipped with a 1536-well pin head to transfer to the assay plates.
3; Incubation; 48 hours; 37C incubation.
4; Reagent;5uL; CellTiter Glo (Promega).
5; Detector; 425V; Luminescence; Viewlux PerkinElmer.
NOTES (numbers refer to Sequence numbers above)
1. The cell-based screening methods employed in this study were like those previously published. Briefly, the corresponding myeloma cell lines were screened in 1,536-well plates with 500 cells, 5-uL per well for inhibition of cell viability (assessed by measuring ATP levels with CellTiterGlo).
2. NCATS MIPE 4.0 library of approved and investigational drugs were added using the Kalypsis pin tool. Wells treated with DMSO only for 100% viability and media only wells for 0% viability were used as controls.
3. The assay plates were covered and incubated for 48 hours in a 37C, 5% CO2 incubator with controlled humidity.
4. After 48 hours, CellTilter-GloTM luminescent substrate mix (Promega) reagent was added to the assay plate and plates we incubated for 5 min at room temperature.
5. Signal was measured as median relative luminescence units on a ViewLux (PerkinElmer) multiplate reader.
[1] Heske CM, Davis MI, Baumgart JT, Wilson K, Gormally MV, Chen L, Zhang X, Ceribelli M, Duveau DY, Guha R, Ferrer M, Arnaldez FI, Ji J, Tran HL, Zhang Y, Mendoza A, Helman LJ, Thomas CJ. Matrix Screen Identifies Synergistic Combination of PARP Inhibitors and Nicotinamide Phosphoribosyltransferase (NAMPT) Inhibitors in Ewing Sarcoma. Clin Cancer Res. 2017 Dec 1;23(23):7301-7311. doi: 10.1158/1078-0432.CCR-17-1121. Epub 2017 Sep 12. PMID: 28899971; PMCID: PMC6636827.
`Cn1cc(-c2cnn3c(N)c(Br)c([C@H]4CCCNC4)nc23)cn1`: the Potency is 8.33 µM (active).
Take `CCCCC(=O)O[C@]1(C(=O)CO)[C@@H](C)C[C@H]2[C@@H]3CCC4=CC(=O)C=C[C@]4(C)[C@@]3(F)[C@@H](O)C[C@@]21C`: the Potency entry is “inactive”.
For `Cc1cc(Nc2ncc3c(n2)N(C)C(=O)N(c2cc(NC(=O)c4cccc(C(F)(F)F)c4)ccc2C)C3)n(C)n1`, the Potency was 5.9 µM (active).
`COC(=O)C1C2CC3c4[nH]c5cc(OC)ccc5c4CCN3CC2CC(OC(=O)c2cc(OC)c(OC)c(OC)c2)C1OC` (stereo not given): the Potency entry is “inactive”.
The value for `NC(=O)Nc1cc(-c2ccc(CN3CCOCC3)cc2)sc1C(N)=O` was 23.5 µM (active); that for `COc1cc(O)c2c(c1)C1OC1C[C@H](O)[C@H](O)C(=O)C=CC[C@H](C)OC2=O` (stereo not given in full) was 1.87 µM (active); that for `CN[C@@H]1C[C@H]2O[C@@](C)([C@H]1OC)n1c3ccccc3c3c4c(c5c6ccccc6n2c5c31)C(=O)N[C@H]4O` was 1.66 µM (active).
The value for `CN1[C@H]2CC(OC(=O)[C@@H](CO)c3ccccc3)C[C@H]1[C@H]1O[C@H]12` (stereo not given in full) was “inactive”.
The value for `Cc1cnc(Nc2ccc(N3CCN(C)CC3)cc2)nc1Nc1cccc(S(=O)(=O)NC(C)(C)C)c1` was 6.62 µM (active); that for `C[C@H](NC(=O)Cc1cc(F)cc(F)c1)C(=O)N[C@H](C(=O)OC(C)(C)C)c1ccccc1` was “inactive”.
For the molecule `CCCNC(=O)[C@H]1O[C@H]1C(=O)N[C@H](C(=O)N1CCC[C@@H]1C(=O)OC)C(C)CC` (stereo not given in full), the Potency is 11.8 µM (active).
The value for `CNC(=O)Nc1ccc(-c2nc(N3CC4CCC(C3)O4)c3cnn(C4CCC5(CC4)OCCO5)c3n2)cc1` was 1.18 µM (active); that for `C[C@@H]1C(=O)O[C@H]2CC34[C@H]5C[C@@H](C(C)(C)C)C36[C@H](OC(=O)[C@@H]6O)O[C@@]4(C(=O)O5)[C@]21O` (stereo not given in full) was “inactive”.
On to `CNC(=O)c1cccc(-c2ccc3c(N4CCOC[C@H]4C)nc(N4CCOC[C@H]4C)nc3n2)c1`, for which the Potency was 1.18 µM (active).
As for `COc1cc(OC)cc(-c2ccc3ncc4ccc(=O)n(-c5ccc(N6CCNCC6)c(C(F)(F)F)c5)c4c3c2)c1`, the Potency was 5.9 µM (active).
The value for `CNC(=O)c1ccc(Nc2cc(Nc3ccccc3S(=O)(=O)C(C)C)c3cc[nH]c3n2)nc1` was 18.7 µM (active).
The value for `OC[C@H]1OC(O)C[C@@H](O)[C@H]1O` (stereo not given in full) was “inactive”.
Turning to `c1cncc(CN2CCC(n3ncc4c(N5CCOCC5)nc(-c5ccc6[nH]ccc6c5)nc43)CC2)c1`, the Potency is 4.69 µM (active).
For the molecule `Cc1cnc(NC(=O)Nc2cc(Br)c(C)cc2OC[C@@H]2CNCCO2)cn1`, the Potency is 16.6 µM (active).
As for `C[C@H](NC(=O)[C@@H](O)c1cc(F)cc(F)c1)C(=O)N[C@@H]1C(=O)N(C)c2ccccc2-c2ccccc21`, the Potency result is “inactive”.
The value for `COc1ccc(CCC(=O)c2c(O)cc(O[C@@H]3O[C@H](CO)[C@@H](O)[C@H](O)[C@@H]3O[C@@H]3O[C@@H](C)[C@H](O)[C@@H](O)[C@@H]3O)cc2O)cc1O` was “inactive”; that for `CC(C)C[C@H](NC(=O)[C@@H](NC(=O)c1cccc(-c2ccccc2)n1)[C@@H](C)O)B(O)O` was 0.0418 µM (active); that for `Cn1cc(C2=C(c3c4n(c5ccccc35)CCC(CN)C4)C(=O)NC2=O)c2ccccc21` (stereo not given) was 18.7 µM (active).
The value for `O=C1NC(=O)[C@@H](c2cn3c4c(cccc24)CCC3)[C@H]1c1c[nH]c2ccccc12` was 16.6 µM (active); that for `CCc1ccc(C(=O)Nc2cc(CN3CCN(C)CC3)cc(C(F)(F)F)c2)cc1C#Cc1cnc2ccnn2c1` was 16.6 µM (active).
The value for `CCCCCCCCCCCCCCCC(=O)OC[C@@H](NC(=O)C(Cl)Cl)[C@H](O)c1ccc([N+](=O)[O-])cc1` was “inactive”.
As to `CCCCCCCCc1ccc(CCC(N)(CO)CO)cc1`, the Potency was 16.6 µM (active).
For the molecule `Oc1cc(-c2nc(-c3ccccc3)[nH]c2-c2ccncc2)ccc1Cl`, the Potency was 16.6 µM (active).
On to `CC(C=CC=C(C)C=CC1=C(C)CCCC1(C)C)=CC=CC=C(C)C=CC=C(C)C=CC1=C(C)CCCC1(C)C`, for which the Potency was 13.2 µM (active).
With `C[C@H]1O[C@H](O[C@H]2[C@H](O)[C@@H](O)[C@@H](O[C@H]3[C@H](O)[C@@H](O)C(O)O[C@H]3CO)O[C@H]2CO)[C@H](O)[C@@H](O)[C@H]1N[C@H]1C=C(CO)[C@@H](O)[C@H](O)[C@@H]1O` (stereo not given in full), the Potency entry is “inactive”.
`COc1cc(CCc2cc(NC(=O)c3ccc(N4C[C@@H](C)N[C@@H](C)C4)cc3)n[nH]2)cc(OC)c1`: the Potency was 20.9 µM (active).
Consider `Oc1cc2c(cc1O)C1c3ccc(O)c(O)c3OCC1(O)C2` (stereo not given), for which the Potency result was “inactive”.
The value for `C[C@H](CCC(=O)O)[C@H]1CCC2C3C[C@H](O)[C@@H]4C[C@H](O)CC[C@]4(C)C3CC[C@@]21C` (stereo not given in full) was “inactive”; that for `COc1cccc2c1C(=O)c1c(O)c3c(c(O)c1C2=O)C[C@@](O)(C(=O)CO)C[C@@H]3O[C@H]1C[C@H](N)[C@H](OC2CCCCO2)[C@H](C)O1` (stereo not given in full) was 2.96 µM (active).
Take `O=C(O)C[C@H](O)C[C@H](O)C=Cc1c(C2CC2)nc2ccccc2c1-c1ccc(F)cc1`: the Potency was 18.7 µM (active).
The value for `c1cc(CN2CCCNCCNCCCNCC2)ccc1CN1CCCNCCNCCCNCC1` was “inactive”.
The value for `CCOC(=O)[C@@H](N)Cc1ccc(-c2cc(O[C@H](c3ccc(Cl)cc3-n3ccc(C)n3)C(F)(F)F)nc(N)n2)cc1` was 18.7 µM (active); that for `Nc1nc(=O)n([C@H]2CSC(CO)O2)cc1F` (stereo not given in full) was “inactive”.
Take `CCOc1cc2ncc(C#N)c(Nc3ccc(OCc4ccccn4)c(Cl)c3)c2cc1NC(=O)C=CCN(C)C`: the Potency is 18.7 µM (active).
The value for `C[C@@H](Cc1cc2c(c(C(N)=O)c1)N(CCCO)CC2)NCCOc1ccccc1OCC(F)(F)F` was “inactive”.
